# The OligoGym collection
# Molecular target: CREB5
# Experiment: pooled miR-30 sensor sort-seq; sequence = guide strand
# Details: shRNA
# Further: reference of the scale not given here.
row,Sequence,sensor-assay potency score (higher = more potent)
1,TACACTTCTACAAGAAAGCTGT,0.523
2,TTAAGTATAGCTTAGCTGCTGC,-0.267
3,TTACTTGTAAGTTTATTGCTGC,0.486
4,TAGAACATTGTATTTGAACTGA,-0.137

# Molecular target: CREG1
# Experiment: as above
# Details: shRNA
row,Sequence,sensor-assay potency score (higher = more potent)
1,TTTCTTGCAGAAGTTGGTCTGT,0.391
2,TAGAAATAGGGCACGCCGCTGC,-0.314
3,TCACCTTGGTCACAGTTCCTGA,-0.428
4,TTTGTGGATCAAATCCATGTTT,-0.755
5,ATATTGGTTATATTCAACTTAG,-1.21
6,TGGTCCACCAAAGTAGTCCAGG,-1.37
7,TTTGCAATATCCATTTCTGTTT,-1.42
8,TTCACCTTGGTCACAGTTCCTG,-0.406
9,TTCTTGCAGAAGTTGGTCTGTG,-0.659
10,TTGTGGATCAAATCCATGTTTC,-1.13
11,TCCAATAACAGGTCAACTCTAT,-0.715

# Molecular target: CRIPAK
# Experiment: as above
# Details: shRNA
row,Sequence,sensor-assay potency score (higher = more potent)
1,TAGAATGTACGGTAACAGCGTC,-0.204
2,ACCTACAGAACCACCATGCCAG,-1.69
3,TACAGAACCACCATGCCAGGGC,0.653
4,ATGTACGGTAACAGCGTCTGAC,-0.866
5,TCGACATGTGTGAGCAGGCGGG,-1.62
6,AACAGCGTCTGACTCGGCCGGC,-0.602
7,ACCATGAGTAGAATGTACGGTA,-1.4
8,TCCACATGGGCACATGAGCAGG,-2.25
9,TAACAGCGTCTGACTCGGCCGG,-0.738
10,TTAAAAAGCCACCATGAGTAGA,-1.01
11,TACGGTAACAGCGTCTGACTCG,-0.0922
12,TATAAAAGGGATCCTTGACATA,-1.08

# Molecular target: CROT
# Experiment: as above
# Details: shRNA
row,Sequence,sensor-assay potency score (higher = more potent)
1,TTTTCTTATATTCTTCTTGATT,-1.35
2,TAGCATTCGGAATTGATTCATA,-0.712
3,TGATGGTATACGAACATCCAGA,-1.05
4,TATACCAGTAAACTACTCTGAA,0.286
5,TTGTAACATCTTTTGCTGCCGC,-0.495
6,TTGTCTGAGAAGCTCTGGCGGG,-0.935
7,TAGAGGAGTATTTCCAACTTTA,-0.214
8,TTTCATAGCAACAACCAGGGTG,0.143
9,TATATCTCGTACCTTCTCTGAA,-0.557
10,TTCTAATTGAGTCCCTTCCTTT,-0.88
11,TTCATAGCAACAACCAGGGTGT,0.163
12,TTCAAGTGAAGGAACAGGCAGT,0.589
